Screening results as filed in PubChem BioAssay.
The full list was thinned out, with hits kept by preference.
ALOX12 inh: inhibitors of human 12S-lipoxygenase ALOX12. P18054. purified 12hLO, xylenol orange hydroperoxide absorbance. Potency, µM (titrated, usually from 108 µM), inactives show top-dose activity change, negative = inhibition, hits mostly inhibitors. hit rate 1.1% among 580,000. AID 1671190; also: potency is read from the fitted curve at half-maximal effect
Target sequence (P18054 whole entry, looked up): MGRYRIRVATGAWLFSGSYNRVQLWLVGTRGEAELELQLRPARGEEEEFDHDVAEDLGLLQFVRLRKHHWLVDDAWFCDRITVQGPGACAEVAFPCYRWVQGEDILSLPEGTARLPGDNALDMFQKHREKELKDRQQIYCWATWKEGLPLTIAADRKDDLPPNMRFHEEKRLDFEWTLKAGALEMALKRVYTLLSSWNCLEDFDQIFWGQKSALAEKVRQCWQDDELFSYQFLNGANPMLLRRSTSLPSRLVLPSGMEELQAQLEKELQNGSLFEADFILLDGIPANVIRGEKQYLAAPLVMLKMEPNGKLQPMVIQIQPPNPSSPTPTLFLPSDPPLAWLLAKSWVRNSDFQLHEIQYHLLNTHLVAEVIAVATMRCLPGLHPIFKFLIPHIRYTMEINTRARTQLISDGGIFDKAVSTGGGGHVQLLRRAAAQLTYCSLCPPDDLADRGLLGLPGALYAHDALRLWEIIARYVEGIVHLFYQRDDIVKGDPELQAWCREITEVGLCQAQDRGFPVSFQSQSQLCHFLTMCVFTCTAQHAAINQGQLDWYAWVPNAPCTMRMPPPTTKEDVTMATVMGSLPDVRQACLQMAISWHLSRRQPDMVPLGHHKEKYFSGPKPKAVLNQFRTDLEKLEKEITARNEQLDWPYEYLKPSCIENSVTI
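Purified human 12hLO (150 nM final) in 25 mM Hepes, 0.01% Triton X-100, pH 7.0 was preincubated 15 min at room temperature with compound. Then 40 uM arachidonic acid was added, 30 min. Hydroperoxide was read by Fe-XO absorbance ratio 573/405 nm.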
HT1080 IDH1KD tx: kills HT-1080 cells with IDH1 knockdown; HT-1080 IDH1 knockdown viability, ATP luminescence, 48 h; Potency, µM (doses to about 46.1 µM), inactives show at the top dose activity, negative = toxicity, usual class: cytotoxic; hit rate 2% among 360,000; AID 686971;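 also: potency is read from the fitted curve at half-maximal effect; 0% = DMSO wells and -100% = cell-free medium wells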
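Knockdown cells (IDH1KD HT-1080) received compounds 2 h after plating at 750 cells/well and were kept 48 h at 37 °C in 5% FBS RPMI. A CellTiter-Glo luminescence read gave % activity for curve fitting.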
HT1080NT lethal: kills 2HG-producing HT-1080-NT fibrosarcoma cells. HT-1080-NT fibrosarcoma viability, CellTiter-Glo ATP luminescence, 48 h. Potency, µM (series often up to 46.1 µM), for inactives: top-dose activity, negative = less viability, usual class: cytotoxic. hit rate 1.6% among 360,000;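 also: NT is the 2HG producing partner of a matched IDH1 knockdown line; potency is read from the fitted curve at half-maximal effect; 0% = DMSO-treated cells and -100% = media-only wells without cells; nearly all actives have a fitted effect of over 55% in size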
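Viability of the 2HG-overproducing fibrosarcoma line after 48 hours of compound exposure at 37 degrees C was determined by luminescence with CellTiter-Glo, and concentration-effect curves were then fitted and categorized.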
TDP1 cell CPT: growth inhibition of DT40 Tdp1-/-;hTDP1 cells with camptothecin (screen for TDP1 inhibitors). chicken DT40 Tdp1-/-;hTDP1 cells + 20 nM CPT, ATP luminescence, 48 h. Potency, µM (top dose mostly 46.2 µM), for the others: at the highest dose activity change, negative = growth inhibition, actives largely listed as inhibitors. hit rate 12% among 420,000. AID 686979; also: potency is read from the fitted curve at half-maximal effect; nearly all actives have a fitted effect of over 55% in size
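Chicken DT40 Tdp1-/- cells complemented with human TDP1, 400 cells/well, exposed to compounds plus 20 nM camptothecin for at least 48 h at 37 C; viability read as ATP content by CellTiter-Glo luminescence.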
IL-1B inflam inh: blocks inflammasome-driven IL-1 beta release. THP-1 LPS/ATP IL-1B secretion, AlphaLISA, 16 h; hits give low values. activity change, % at 57.5 µM. hit rate 4.7% among 360,000. AID 743279; in the data active = activity change below about -50%; inconclusive = mostly about -30% to -49%
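THP-1 cells pretreated 1 hr with compounds (up to 57.5 uM final), then stimulated with LPS (250 ng/mL final) plus ATP (1.25 mM final); secreted IL-1B measured by AlphaLISA after 16 hr, decreased signal indicating inhibition.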
DT40 TDP1 no CPT: qHTS for Inhibitors of human tyrosyl-DNA phosphodiesterase 1 (TDP1): qHTS in cells in absence of CPT | DT40 Tdp1-/- hTDP1 cells, no CPT, ATP luminescence, 48 h | AID 686978, 2013 | hit rate 15% among 420,000 | Potency, µM (doses to about 46.2 µM), for inactives: at the highest dose activity change, negative = growth inhibition, actives largely listed as inhibitors; also: potency is read from the fitted curve at half-maximal effect; nearly all actives have a fitted effect of over 55% in size
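Chicken DT40 Tdp1-/- cells stably complemented with human TDP1 were seeded at 400 cells/well with DMSO in place of 20 nM camptothecin. After compound pinning, cells grew at least 48 hr at 37 °C; viability read by CellTiter-Glo luminescence.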
The depositor's hits bear a star; ? = inconclusive; . = no result given; ! = not active in a repeat; [ ] = dose if it differs, or a comment. Unless noted, calls follow the shape of the dose curve; as a rule, active = well fitted curve in the direction sought with a large enough effect; inconclusive = small, poorly fitted or top-dose-only effect, or another doubt; inactive = no such curve, though single readings can be large; an effect the other way counts as inactive or inconclusive. Unless noted, % is scaled to controls: 0 for no effect and ±100 for the full control effect.

SMILES	ALOX12 inh	HT1080 IDH1KD tx	HT1080NT lethal	TDP1 cell CPT	IL-1B inflam inh	DT40 TDP1 no CPT
COc1ccc(N2CCN(C(=O)Nc3cccc(C(F)(F)F)c3)CC2)cc1	?	?	-7%	?	-14	18µM*
Cc1ccccc1NC(=O)c1ccc(Cl)c(S(=O)(=O)N2CCCCCC2)c1	-24%	.	.	?	.	16µM*
CC1=C[C@@H](CNS(C)(=O)=O)[C@H](C(C)C)C[C@H]1Cc1nc2ccc(Cl)cc2[nH]1	0%[176 µM]	.	.	.	.	.
OCC1(CN2CCCC2)CCN(Cc2ccc3ccccc3c2)CC1	37%	.	.	.	.	.
CCOC(=O)C1(C)CCCN(C(=O)C(c2ccccc2)c2ccccc2)C1 (configuration not stated)	-4%	6%	-2%	?	9	?
COc1cc(NC(=S)Nc2ccc(OC(F)F)cc2)cc(OC)c1	?	-12%	-15%	-16%	-6	-8%
COc1ccc(CCNC(=O)c2nc3ncccn3n2)cc1OC	71%	8%	6%	?	-3	16µM*
COc1ccc(C(=O)N/N=C/c2ccc(OC)c(COc3ccc(F)cc3F)c2)cc1	-3%	-10%	-1%	?	-6	18µM*
Cc1ccc(-n2nc3c(SCCN4CCOCC4)nnc(C)c3c2C)cc1	-8%	0%	1%	?	-25	?
Cc1cc2ncc(C(=O)N3CCOCC3)cn2n1	-15%[176 µM]	.	.	.	.	.
CCCCn1c(=O)[nH]c(=O)c2c(C(=O)OCC)cc(-c3ccccn3)nc21	-19%	.	.	.	.	.
CC(c1ccccc1)N1CCn2c(nc3cc(NS(C)(=O)=O)ccc32)C1 (configuration not stated)	0%	-15%	1%	1%	103	?
CS(=O)(=O)N(CC(=O)N1CCN(c2ccccc2)CC1)c1ccc(Cl)c(C(F)(F)F)c1	0%	-19%	-9%	?	0	?
CC[C@H]1CN(C(=O)c2ccnc(Cl)c2)CC[C@H]1CC(=O)N1CCC(C(=O)OC)CC1	-15%	.	.	.	.	.
CCSc1oc(-c2ccco2)nc1S(=O)(=O)c1ccc(F)cc1	28µM*!	4%	4%	-8%	-2	?
CCCn1nc(C(=O)Nc2cccc(S(=O)(=O)N3CCOCC3)c2)c2ccccc2c1=O	-5%	-21%	-26%	?	?	26µM*
S=C(NCc1ccco1)Nc1ccc(Oc2ccccc2)cc1	45µM*	1%	-6%	?	-7	?
Cc1cccc(CNC(=O)C(C)C2CCOCC2)c1 (configuration not stated)	6%	.	.	.	.	.
CC(c1nnc(SCCOc2ccc(Cl)cc2)n1-c1ccc(Cl)cc1)N(C)C (configuration not stated)	-20%	.	.	.	.	.
O=C(c1ccc(CS(=O)Cc2ccc(Cl)cc2)o1)N1CCN(c2ccc(F)cc2)CC1 (configuration not stated)	-30%	-11%	-19%	?	?	-3%
COc1ccc2c(c1OC)C(=O)N1N=C(c3ccc(-c4ccccc4)cc3)CC21 (configuration not stated)	8%	-2%	3%	-16%	-3	?
COc1cccc(CCNC(=O)c2c(O)nc3c(C)cccn3c2=O)c1	-12%	.	.	18µM*	.	?
CC(/C=C/c1ccccc1F)=N\NC(=O)c1ccccc1	4%	?	-23%	?	?	?
Cc1cccc(OCC(=O)Nc2c(C)ccc3nsnc23)c1C	-6%	.	.	15µM*	.	?
C[n+]1c(-c2ccccc2)sc([S-])c1-c1ccccc1	?	-13%	-10%	23µM*	7	9.2µM*
SMILES	ALOX12 inh	HT1080 IDH1KD tx	HT1080NT lethal	TDP1 cell CPT	IL-1B inflam inh	DT40 TDP1 no CPT
Cc1nnc(SCCn2c(N3CCN(Cc4ccccc4)CC3)nc3c2c(=O)[nH]c(=O)n3C)s1	0%	2%	-4%	-4%	15	-20%
COc1cccc(-c2cn3c(n2)N(C(=O)Cc2cccs2)CCC3)c1	32%	.	.	.	.	.
O=C(COC(=O)c1cnccn1)NCc1ccc2c(c1)OCO2	-9%	?	22%	-1%	-1	-3%
O=c1c2ccccc2nc2n1C(CSc1ccc(F)cc1)CS2 (configuration not stated)	1%	1%	19%	1%	14	3%
CCn1c(C)c(CCC(=O)NCCC2=NCc3ccccc32)c(=O)n2nc(-c3ccccc3OC)cc12	21%	.	.	.	.	.
COc1cccc(N2CCN(C(=O)C3CCCN(c4ncnc5c4nc4n5CCCCC4)C3)CC2)c1 (configuration not stated)	8%	-23%	-27%	16µM*	-21	?
COc1cccc(-c2cn3c(n2)sc2cc(C(=O)NCCCc4ccccc4)ccc23)c1	-24%	.	.	6.5µM*	.	4.6µM*
O=S(=O)(Nc1nc2n(n1)C(c1ccc(F)cc1)C=C(c1ccc(Cl)cc1)N2)c1ccccc1 (configuration not stated)	12%	.	.	-25%	.	-18%
COc1cc(NC(=O)Cn2nc(C(F)(F)F)c(Br)c2C)cc([N+](=O)[O-])c1	-6%	-9%	-14%	15µM*	-15	21µM*
CCC(=O)N1CCc2cc(S(=O)(=O)NCCC(=O)N3CCN(c4ccccn4)CC3)ccc21	-17%	-14%	-1%	-1%	8	?
Cc1ccc(NC(=O)c2noc(C(C)C)c2[N+](=O)[O-])cc1	-8%	?	-11%	13µM*	-21	18µM*
CC(C)(C)S(=O)(=O)N1C[C@@H]2CC(=O)C=C2[C@H]1CCO	5%	.	.	.	.	.
COc1ccc(CNc2ncncc2-c2ccc(N(C)C)cc2)c(OC)c1	-28%	.	.	18µM*	.	?
O=C(Cn1cccc1-c1nc(-c2ccc3c(c2)OCO3)no1)NC1CCCCC1	8%	.	.	.	.	.
COc1ccc(CNc2nc(SCc3cc(=O)n4cc(Cl)ccc4n3)nc3ccccc23)cc1	-7%	-4%	-1%	13µM*	19	21µM*
Cc1ccc(OCCn2c(CN3CCOCC3)nc3scc(-c4cccs4)c3c2=O)cc1	13%	.	.	.	.	.
